Screening results as filed in PubChem BioAssay.
PI5P4K alpha inh: qHTS for Inhibitors of phosphatidylinositol 5-phosphate 4-kinase (PI5P4K). Phosphatidylinositol 5-phosphate 4-kinase type-2 alpha (Homo sapiens), P48426. PI5P4Kalpha enzyme, ADP-Glo luminescence, 60 min; hits give low values. max response, %. 1.2% of 330,000 active; active = max response of -50% or lower; inconclusive = between -30% and -50%; inactive = -30% or higher; also: value at the top dose of about 77 µM; % is scaled to controls: 0 for no effect and ±100 for the full control effect
Target sequence (P48426 whole entry, looked up): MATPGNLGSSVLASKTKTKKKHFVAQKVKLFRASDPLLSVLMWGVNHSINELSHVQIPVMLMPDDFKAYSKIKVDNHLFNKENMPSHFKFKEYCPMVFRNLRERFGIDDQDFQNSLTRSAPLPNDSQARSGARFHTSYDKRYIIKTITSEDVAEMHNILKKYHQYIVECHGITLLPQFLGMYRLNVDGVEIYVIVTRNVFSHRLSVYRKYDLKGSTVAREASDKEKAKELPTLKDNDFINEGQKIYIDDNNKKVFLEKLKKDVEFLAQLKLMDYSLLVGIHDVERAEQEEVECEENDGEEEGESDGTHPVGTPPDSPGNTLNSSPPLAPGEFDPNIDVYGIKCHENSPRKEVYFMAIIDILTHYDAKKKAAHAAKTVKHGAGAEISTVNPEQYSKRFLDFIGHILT
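Compounds were pin-transferred onto PI5P4Kalpha and substrate in HEPES pH 7.4 buffer with EGTA, CHAPS and 5% DMSO. ATP (5 microM final) started the reaction, which ran 60 minutes at room temperature before ADP-Glo detection.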
HP1b binding inh: HTS for Inhibitors of HP1-beta Chromodomain Interactions with Methylated Histone Tails; AlphaScreen HP1-beta / biotin-H3K9me3 peptide binding; Potency, µM (highest dose often 114 µM), without a hit: at the top dose activity change, negative = inhibition, most hits filed as inhibitors; 0.56% of 390,000 active; also: potency is read from the fitted curve at half-maximal effect; nearly all actives have a fitted effect of over 70% in size
Target sequence (P83916 whole entry, looked up): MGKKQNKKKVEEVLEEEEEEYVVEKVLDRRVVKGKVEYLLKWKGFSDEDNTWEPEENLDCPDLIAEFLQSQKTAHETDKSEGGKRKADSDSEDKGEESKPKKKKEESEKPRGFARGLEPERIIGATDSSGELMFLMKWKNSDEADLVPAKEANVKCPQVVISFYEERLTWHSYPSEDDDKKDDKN
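Compound inhibition of the preformed complex between 50 nM HP1-beta and 50 nM biotinylated H3K9me3 peptide was read by AlphaScreen. Buffer was PBS pH 7.4 with 0.01% Tween-20. Incubations ran 30 min at room temperature, with 10 ug/mL donor/acceptor beads.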
G9a inh: qHTS Assay for Inhibitors of Histone Lysine Methyltransferase G9a; Histone-lysine N-methyltransferase EHMT2 (Homo sapiens), Q96KQ7; G9a H3K9 monomethylation, AlphaScreen, 2 h; Potency, µM (top dose mostly 102 µM), for inactives: top-dose activity, negative = inhibition, most hits filed as inhibitors; 8.8% of 350,000 active; also: potency is read from the fitted curve at half-maximal effect; % is scaled to controls: 0 for no effect and ±100 for the full control effect; nearly all actives have a fitted effect of over 75% in size
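Using a bead-based AlphaScreen, monomethylated H3K9 product from 2 h room-temperature reactions (G9a 20 nM, peptide 500 nM, SAM 20 uM) was detected with 0.5 ug/mL rabbit anti-H3K9me1 antibody.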
JMJD2A Tudor: qHTS Assay for Inhibitors of JMJD2A-Tudor Domain; Lysine-specific demethylase 4A (Homo sapiens), O75164; AlphaScreen JMJD2A-Tudor / H3K4me3 peptide binding; Potency, µM (doses to about 114 µM), for inactives: at the highest dose activity change, negative = inhibition, hits mostly inhibitors; 4.4% of 390,000 active; also: potency is read from the fitted curve at half-maximal effect; % is scaled to controls: 0 for no effect and ±100 for the full control effect; nearly all actives have a fitted effect of over 50% in size
L3MBTL1 inh: qHTS Assay for the Inhibitors of L3MBTL1. Lethal(3)malignant brain tumor-like protein 1 (Homo sapiens), Q9Y468. AlphaScreen L3MBTL1–H3K9me1 peptide binding. Potency, µM (top dose mostly 57.1 µM), for inactives: top-dose activity, negative = inhibition, most hits filed as inhibitors. 0.66% of 230,000 active; also: potency is read from the fitted curve at half-maximal effect; % is scaled to controls: 0 for no effect and ±100 for the full control effect; nearly all actives have a fitted effect of over 60% in size
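First, the protein-peptide complex forms for 30 min at room temperature (L3MBTL1 50 nM, biotinylated H3K9me1 peptide 75 nM). Next, compounds are pin-transferred and incubated 30 min. Finally, AlphaScreen beads are added and read after 30 min.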
BAZ2B block: qHTS Assay for Inhibitors of BAZ2B; Bromodomain adjacent to zinc finger domain protein 2B (Homo sapiens), Q9UIF8; AlphaScreen BAZ2B-H3K14Ac peptide displacement; Potency, µM (doses to about 114 µM), for inactives: at the top dose activity change, negative = inhibition, usual class: inhibitors; 4.4% of 360,000 active; AID 504333, 2011; also: potency is read from the fitted curve at half-maximal effect; % is scaled to controls: 0 for no effect and ±100 for the full control effect; nearly all actives have a fitted effect of over 60% in size
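AlphaScreen luminescence quantifies BAZ2B engagement of H3K14Ac peptide; the protein and biotinylated peptide are both at 50 nM final, buffer PBS pH 7.4 with 0.01% Tween-20, all steps at room temperature.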
* hit, by the source's call; ? = inconclusive; . = not tested or not shown; ! = not confirmed by another sample; [ ] = another dose, or the depositor's remark. This is a sample that favours compounds with a hit; in the whole collection about 11% have one here. Unless noted, calls follow the shape of the dose curve; as a rule, active = well fitted inhibition curve with a large enough effect; inconclusive = small, poorly fitted or top-dose-only effect; inactive = no such curve, though single readings can be large or run the other way.

SMILES	PI5P4K alpha inh	HP1b binding inh	G9a inh	JMJD2A Tudor	L3MBTL1 inh	BAZ2B block
CCOC(=O)/C(C#N)=C/c1ccc(-c2ccc(C)cc2)o1	.	10.1%	-13.3%[59 µM]	8.8%	.	-30.4%
O=C(NCCCn1ccnc1)C(=O)NCC1OCCN1S(=O)(=O)c1ccccc1 (stereo not given)	-3.3	33.1%	18.7%	?	.	22.4µM*
COc1ccc(C2c3c(-c4ccccc4O)n[nH]c3C(=O)N2Cc2ccco2)cc1OC (stereo not given)	0.0	-24.0%	-34.7%	?	?	56.2µM*
CCN(CC)S(=O)(=O)c1ccc(C)c(NC(=S)N2CCN(C/C=C/c3ccccc3)CC2)c1	-2.6	15.5%	35.5µM*	-34.7%	?	?
CCn1c(CSCc2ccccc2)n[nH]c1=S	3.2	23.1%	7.08µM*	17.8µM*	5.9%[11.4 µM]	-24.9%
COc1cc(C2C(C(=O)c3ccco3)=C(O)C(=O)N2c2cc(C)on2)cc(Br)c1O (stereo not given)	-4.7	-3.9%	0.3%[59 µM]	?	0.1%	0.7%
CCCc1[nH]nc2c1C(c1ccc(O)c(OC)c1)C(C#N)=C(N)O2 (stereo not given)	.	2.5%	50.1µM*	-15.7%	-1.1%	-36.1%
CCCCNC(=O)CSc1nc2nc(C)c(Cc3ccccc3C)c(C)n2n1	.	18.1%	0.2%[59 µM]	-10.2%	.	4.2%
CCN(CC)CCN(C(=O)c1cc2ccccc2cc1OC)c1nc2ccc(F)cc2s1	3.3	18.8%	39.8µM*	31.6µM*	.	?
CCOc1cc(C(=O)OCC(=O)NCc2ccco2)cc(OCC)c1OCC	?	?	50.1µM*	56.2µM*	?	28.2µM*
CCN(c1ccccc1)S(=O)(=O)c1ccc(C(=O)Nc2nnc(-c3ccco3)o2)cc1	-28.0	33.8%	50.1µM*	-20.9%	.	.
Cc1ccc(CNC(=O)c2ccc3c(c2)NC(=O)C(CS(=O)(=O)Cc2cccc(C)c2)N3)cc1 (stereo not given)	.	46.7%	14.1µM*	-15.5%	.	6.0%[57.1 µM]
CC(C)CNC(=O)CSc1nnc(CN2CCCCCC2=O)n1-c1ccccn1	.	-6.7%	-8.1%[59 µM]	-4.5%	0.4%	.
O=C1/C(=C/c2cccc(Br)c2)SC(=S)N1/N=C/c1cc([N+](=O)[O-])ccc1O	-28.2	-3.7%	39.8µM*	?	.	35.5µM*
CN1CCN(C2=C(Cl)C(=O)c3ccccc3C2=O)CC1	-4.0	?	.	22.4µM*	.	.
CN1CCN(C(=O)c2ccc3c(=O)n(CCc4ccccc4)c(=S)[nH]c3c2)CC1	-0.7	58.2%	.	1.6%	.	.
O=C1CS/C(=N\C(=O)N2c3ccccc3Sc3ccccc32)N1	.	-12.5%	5.62µM*	?	-4.8%	?
O=C(NCC(c1ccco1)S(=O)(=O)c1ccc(Cl)cc1)c1ccc(C(F)(F)F)cc1 (stereo not given)	.	22.7%	?	-16.6%	.	-4.1%
c1ccc(-c2c3ccccc3nc3[nH]c4ccccc4c23)cc1	19.6	55.8%	89.1µM*	-7.7%	19.3%	4.3%
Cc1n[nH]c(=S)n(/N=C/c2cccs2)c1=O	-8.9	22.2%	8.0%	25.1µM*	9.4%	-2.4%
CNc1ccc(N=Nc2cccc3ncccc23)cc1	1.4	39.8µM*	.	14.1µM*	.	.
CN1CCN(C(=O)c2ccc3c(=O)n(Cc4ccco4)c(=S)[nH]c3c2)CC1	.	17.2%	44.7µM*	12.6µM*	.	-5.1%
COC(=O)CCCC1=CC2=C(c3ccccc3)C(=O)C(C)(OC(=O)C3CCCC3)C(=O)C2=CN1CCCCO (stereo not given)	-0.1	28.5%	4.7%[59 µM]	-18.6%	.	-12.9%
O=C(COc1ccc2ccccc2c1)NN1C(=O)c2ccccc2C1=O	1.5	9.6%	-1.5%[59 µM]	89.1µM*	9.1%	9.4%
CCN(CC)C(=O)CSc1nc2c(c(=O)n(C)c(=O)n2C)n1Cc1ccccc1	.	35.6%	0.3%[59 µM]	-3.0%	.	-16.7%
SMILES	PI5P4K alpha inh	HP1b binding inh	G9a inh	JMJD2A Tudor	L3MBTL1 inh	BAZ2B block
COc1cc(C(=O)ON=C2C(C)=CC(=O)C=C2C)cc(OC)c1OC	.	20.8%	31.6µM*	-11.9%	1.5%	?
COc1ccc(/C=C/C(=O)N2CCN(S(=O)(=O)c3ccccc3)CC2)cc1OC	-5.6	41.6%	-48.7%	-8.0%	0.0%	-7.3%
Cc1ccc(C)c(OCc2n[nH]c(=S)o2)c1	-21.8	34.0%	?	?	.	-14.3%
O=C(O)c1ccc(N/N=C/c2cn(Cc3ccc(F)cc3)c3ccccc23)cc1	?	-30.9%	44.7µM*	56.2µM*	-5.9%	44.7µM*
Cc1ccc(NC(=O)Cn2c(=O)n(-c3ccc(C)cc3)c(=O)c3ccc(C(=O)NCc4ccccc4Cl)cc32)cc1	.	31.0%	8.5%[59 µM]	5.7%	.	.
COc1ccc(CCNC(=O)c2cnc3sc(N4CCCC4)nn3c2=O)cc1OC	.	24.2%	6.6%[59 µM]	-8.7%	.	-21.4%
Cn1c(-c2ccc(F)cc2)cnc1SCC(=O)N1CCCCC1	7.3	45.3%	-8.3%[59 µM]	-15.8%	-11.0%	-5.6%
COc1ccc(Cl)cc1N=Nc1ncc[nH]1	.	.	5.5%[59 µM]	.	.	.
Nn1cc(-c2ccccc2)nc1SCC(=O)NC1CCS(=O)(=O)C1 (stereo not given)	0.3	47.5%	-38.7%[59 µM]	-13.7%	2.6%	-24.7%
O=C(NCCc1ccccc1)C(=O)NCC1OCCCN1S(=O)(=O)c1ccc(F)cc1 (stereo not given)	-2.4	29.9%	24.9%	2.9%	.	-8.3%
Cc1ccc(NC(=O)CCn2c(=O)c3cccn3c3ccccc32)cc1Cl	.	23.9%	-22.9%[59 µM]	-9.2%	.	-0.4%
C=C1CCC2[C@](C)(CO)C(O)CC[C@]2(C)C1C/C=C1/C(=O)OCC1O (stereo not given in full)	.	.	17.2%[59 µM]	.	.	.
CC1CC2C3CC(F)C4=CC(=O)C=C[C@@]4(C)[C@@]3(F)C(O)C[C@]2(C)[C@]1(O)C(=O)COC(=O)C(C)(C)C (stereo not given in full)	.	.	-30.2%[2.33 µM]	.	.	.
COc1ccc(N2CCN(C(=O)c3c(C)oc4ncn(CC(C)C)c(=O)c34)CC2)cc1	.	22.8%	?	-11.7%	.	2.8%[57.1 µM]
